# Rows were chosen to be rich in hits. Some 5.7% of all compounds tested hit in one or more screens of this group.
# AHR activator: activates the human aryl hydrocarbon receptor | AHR-responsive luciferase reporter cells, luminescence | activation, % at 5 µM | P35869 | 320,000 compounds, 2.5% hits; in the data active means activation above about 47%;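 further: 0% = vehicle wells and 100% = reference agonist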
# hcDAF-12 act: activators of H. contortus DAF-12 nuclear receptor. AID 652067. 370,000 compounds, 1.4% hits. activation, % at 6.8 µM. HEK293 hcDAF-12 lit1-tk-luc reporter, luminescence; 0% DMSO, 100% Δ7-dafachronic acid;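 active means activation above the mean of all tested compounds plus 3 SD, cut at about 5.5% in these data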;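 further: 100% = response to 3 µM Δ7-dafachronic acid high control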
# DAX1 inh-1: inhibits human nuclear receptor DAX1; inhibition, % at 6.75 µM; 340,000 compounds, 0.99% hits; AID 504766; HEK293 Gal4-DAX1 luciferase reporter, luminescence; P51843;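 active means inhibition above the mean over all tested compounds plus 3 SD, cut at about 4.2% in these data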;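 further: 0% = DAX1-transfected cells with DMSO and 100% = empty-vector control cells with DMSO; inhibition shows as a rise in luminescence from relieved DAX1 repression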
# Target sequence (P51843 207-470 limits assumed): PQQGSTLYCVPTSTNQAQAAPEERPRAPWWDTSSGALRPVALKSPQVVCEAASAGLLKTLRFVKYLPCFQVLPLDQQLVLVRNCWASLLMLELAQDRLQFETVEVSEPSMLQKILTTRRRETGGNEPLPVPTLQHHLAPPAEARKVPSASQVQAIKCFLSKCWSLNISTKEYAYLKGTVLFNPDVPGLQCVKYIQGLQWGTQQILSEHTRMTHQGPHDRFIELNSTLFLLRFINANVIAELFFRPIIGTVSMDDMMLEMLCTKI
# ssDAF12 agonist: activates DAF-12 receptor from parasite S. stercoralis; 370,000 compounds, 1% hits; HEK293 ssDAF-12/GRIP1 lit1-tk-luc reporter, luminescence; % of 3 µM dafachronic acid response; activation, % at 6.8 µM;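 active means activation above the mean over all tested compounds plus 3 SD, cut at about 0.9% in these data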;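 further: 0% = DMSO-only wells and 100% = 3 µM delta7-dafachronic acid wells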
# DAX1 inh-2: inhibitors of DAX1 repression of SF-1 activated StAR promoter. HEK293T StAR-luciferase reporter, SF-1/DAX-1 repression relief. inhibition, % at 6.8 µM. 370,000 compounds, 1.1% hits. AID 652010;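 active means inhibition above the mean over all tested compounds plus 3 SD, cut at about 3.6% in these data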;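 further: 0% = DAX-1 cells with DMSO and 100% = cells lacking DAX-1 with DMSO; higher inhibition means more luminescence from relief of DAX-1 repression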
# hgDAF12 agonist: hgDAF-12 agonism, primary luciferase screen; 370,000 compounds, 1.8% hits; AID 687014; HEK293 GAL4-hgDAF12 UAS-luciferase reporter, agonist luminescence; normalized to butyrate control; activation, % at 6.8 µM;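 active means activation above a cutoff set at the mean of all screened compounds plus 3 SD, cut at about 10% in these data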;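 further: 0% = DMSO wells and 100% = sodium butyrate wells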
# * = called active by the depositor; x = no result given.
SMILES,AHR activator,hcDAF-12 act,DAX1 inh-1,ssDAF12 agonist,DAX1 inh-2,hgDAF12 agonist
CN(C(=O)C(Cl)Cl)C1CC2C=CC1C2 (centres undefined),-1.4,0.8,0.1,-1.3,-0.6,0.0
O=C(/C=C/c1ccccc1)NNC(=O)c1ccco1,2.1,0.4,2.2,-0.8,0.3,7.6
CC(=O)Cc1nsc(Nc2ccc(C)cc2)n1,14.7,4.6,2.6,0.8,4.2*,12.2*
CC(C)(C)OC(=O)COc1ccc(/C=N/NC(=O)CN2CCCCC2)cc1,x,0.3,0.7,-0.9,0.9,12.7*
COc1ccc(-n2cnnc2SCC(=O)Nc2cccnc2Cl)cc1,-0.3,0.2,-0.3,-1.0,-0.7,0.0
COc1ccc(C(=O)C2CCCN(C(=O)c3ccc(CSC)o3)C2)cc1F (centres undefined),4.2,-0.1,0.1,-1.1,-1.0,-3.2
CCCCN(CC)c1nc(-c2ccncc2)nc2ccccc12,72.7*,-2.9,-0.6,-1.8,-0.8,-2.3
COc1cc(O)c(CCC(=O)c2ccc(OC)c(OC)c2)c(OC)c1,22.1,-0.5,1.1,-1.6,-0.3,-5.8
Cc1ccc(C(=O)C[n+]2cc(Br)cc(Br)c2)cc1[N+](=O)[O-],2.8,1.6,-0.5,-0.8,0.2,0.7
CCN(CC)S(=O)(=O)c1ccc(C)c(C(=O)Oc2cccc(-c3cnc4ccccc4n3)c2)c1,-3.3,-0.6,0.0,-1.1,-0.4,-0.5
COCCNC(=O)/C(C#N)=C/c1ccc(SC)cc1,7.6,-2.0,x,-1.2,-0.4,3.8
COc1ccccc1C(=O)N1CCC2CCN(C(=O)OC(C)(C)C)C2C1 (centres undefined),x,-0.8,x,-0.3,-2.0,1.7
COc1ccc(C)cc1NC(=O)C(OC(=O)CNC(=O)c1cccc(F)c1)c1ccccc1 (centres undefined),72.0*,-0.6,-0.6,-1.6,-0.1,-4.1
Clc1cccc(Cc2c(C3CCCCC3)nc3ccc(Cl)cn23)c1,x,-0.6,x,-1.2,-0.8,1.5
CCc1noc(C)c1C(=O)NNC(=O)c1nn(CC)c(=O)c2ccccc12,0.0,0.4,5.2*,-1.2,-1.5,0.8
OC1(c2cccc(C(F)(F)F)c2)CCN(CCN2CCCCC2)CC1,-0.9,0.0,2.0,1.6*,0.1,-0.2
Cc1nc(NC(=O)c2ccc(Br)o2)ccc1Br,x,3.6,0.1,-0.5,4.0*,5.3
CC(=O)c1c(C)[nH]c(C(=O)N(CCc2ccccc2)Cc2ccccc2)c1C,16.2,5.9*,-0.7,-0.7,-0.4,-2.3
Cc1cc(C)n(-c2nc3ccccc3nc2Nc2ccc3c(c2)OCO3)n1,76.1*,-0.8,0.8,-1.8,0.0,-0.8
CCN(CC)c1ccc(NC(=O)CSc2nc3ccccc3c(=O)[nH]2)cc1,63.0*,0.3,-0.6,-1.2,-0.4,-3.6
CC(C)CN(CC(C)C)C(=O)CCCC(=O)N(CC(C)C)CC(C)C,2.6,-1.9,-0.2,-1.7,0.8,-2.1
NNC(=O)c1ccc(Oc2cc(Cl)cc(Cl)c2)o1,11.7,-0.7,4.3*,0.0,0.4,-0.5
COc1ccc(CC(=O)Nc2ccc(/C(C)=N\NC(=O)c3ccc(Br)o3)cc2)cc1,x,6.2*,1.4,0.0,2.9,12.2*
O=C1/C(=C\c2ccccc2)CCc2c1[nH]c1ccccc21,20.4,5.6,-1.4,0.4,-0.9,13.1*
O=c1[nH]c(-c2ccc3c(c2)OCO3)nc2c1sc(=S)n2-c1ccccc1,7.3,1.8,2.1,1.0*,-0.3,-1.8
SMILES,AHR activator,hcDAF-12 act,DAX1 inh-1,ssDAF12 agonist,DAX1 inh-2,hgDAF12 agonist
Cc1nn(C)cc1/C=N/NC(=S)Nc1ccc(Cl)cc1Cl,27.1,-1.8,1.3,-1.5,0.1,3.9
CCC(Sc1nc2ccncc2[nH]1)C(=O)Nc1cc(Cl)ccc1C (centres undefined),3.0,-2.3,-0.6,-0.1,-0.6,-3.2
O=C(NCCNc1ccc([N+](=O)[O-])cc1)c1cccs1,1.4,-0.7,0.0,-0.9,-0.7,-0.3
COc1ccc2nc(NC(=O)C3CCCN(S(=O)(=O)c4cccs4)C3)sc2c1 (centres undefined),71.4*,-1.6,-0.1,-2.1,-0.8,-0.4
COc1ccc(-c2cc(=O)c3c(OC)c(OC)c(OC)c(OC)c3o2)cc1,x,-1.1,-2.0,-1.7,-1.1,2.7
CCCN(C(=O)c1nc2nc(C)cc(C)n2n1)c1c(N)n(Cc2ccccc2)c(=O)[nH]c1=O,0.1,-1.8,2.1,-1.4,3.8*,-0.6
COc1ccc(S(=O)(=O)NC(C)C(=O)NCc2ccncc2)cc1C (centres undefined),0.9,-1.2,-0.7,-0.6,0.3,0.0
[2H]c1c([2H])c([2H])c(-c2nc(N3CCCCCC3)sc2C(=O)c2ccccc2)c([2H])c1[2H],7.0,-1.1,0.2,-1.0,-0.2,0.6
O=C(NC(=S)NNS(=O)(=O)c1ccccc1)c1cccnc1,0.7,1.6,0.4,1.1*,-0.2,-3.4
Nc1cc2c(cc1Br)-c1ccc(F)cc1C2O (centres undefined),x,3.1,1.5,0.6,-0.1,11.6*
O=C(Cn1nnc(-c2ccccc2F)n1)Nc1ccc(Cl)c(Cl)c1,x,-0.8,x,-0.7,0.3,2.7
CCCCOCCCNC(=O)C[C@@H]1C(=O)N(Cc2ccc(OC)cc2)/C2=C/CCCCC[C@@]21C(=O)OCC,x,-2.1,x,-0.3,0.3,-1.7
CC(C)(C)C(=O)[C@@H]1[C@@H]2C(=O)N(C3CCCCC3)C(=O)[C@@H]2[C@H]2c3ccccc3C=CN12,92.6*,-0.3,-0.5,-1.0,-0.7,1.3
Cc1cccc(-c2cc3nc4c(c(N5CCC6(CC5)OCCO6)n3n2)CCCC4)c1,0.6,0.8,-1.3,-1.2,1.1,-0.4
CC(C)C(NC(=O)C12CC3CC(CC(C3)C1)C2)C(=O)N/N=C/C1=C(N2CCOCC2)C(=C\c2cccc([N+](=O)[O-])c2)/CC1 (centres undefined),0.3,-0.2,-0.3,-0.7,-0.8,0.8
O=C1Cc2ccccc2C(=O)N1Cc1cccc(Cl)c1,x,1.0,-1.0,-1.4,0.0,-2.2
O=C(COC(=O)Cc1ccc(Cl)cc1)Nc1ccc2[nH]c(=O)[nH]c2c1,7.5,0.4,-1.4,-1.4,0.0,0.4
CCOc1ccccc1C(=O)N(Cc1ccc(C)o1)C1CCS(=O)(=O)C1 (centres undefined),0.1,-0.3,-0.1,-0.8,-0.9,0.4
Cn1c(CSCc2ccc(F)cc2)nnc1SCC(=O)Nc1cccc(C(=O)O)c1,5.2,0.1,-0.9,-1.2,0.3,-0.1
O=C(Cc1nc(=O)c2ccccc2s1)Nc1ccccc1,50.0*,5.9*,2.9,0.4,3.3,10.9*
CC1C/C(=N/Nc2nc3ccccc3[nH]2)CC(C)(C)C1 (centres undefined),89.5*,0.1,-0.1,0.1,0.7,6.0
CC(C)(C)C(=O)Nc1cccc(-c2nc3ccccc3[nH]2)c1,60.5*,-1.7,-1.5,-1.4,0.0,-0.3
Cc1ccc(C)c(N2CCN(C(=O)CNS(=O)(=O)c3cccs3)CC2)c1,4.6,0.0,-1.0,-1.2,-0.2,0.0
